Compound activity: PubChem BioAssay, National Center for Advancing Translational Sciences (NCATS)
GLP-1R inv ag: GLP-1 receptor (human) inverse agonism; 410,000 compounds, 1.6% hits; HEK293 GLP-1R CRE-luciferase, luminescence, 24 h; GLP-1R form is constitutively active; P43220; Potency, µM (top dose mostly 38.3 µM), without a hit: at the highest dose activity change, negative = inhibition, hits mostly inhibitors; also: % is scaled to controls: 0 for no effect and ±100 for the full control effect; nearly all actives have a fitted effect of over 55% in size
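Constitutively active GLP-1R drives a cAMP-responsive luciferase in stably transfected HEK293 cells; test compounds are added after overnight (12 h) attachment and left 24 hr, and signal loss in luminescence marks inhibition.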
GLP1R ag: GLP-1 receptor (human) agonism; HEK293 GLP-1R CRE-luciferase, luminescence, 4-6 h; cells express a hypersensitive GLP-1R form; P43220; Potency, µM (doses to about 45.6 µM), without a hit: at the highest dose activation, most hits filed as activators; 380,000 compounds, 0.007% hits; also: % of control where 0% means no effect
GLP1R cytotox: cytotoxicity in counter-screen for GLP-1R inverse agonists. Potency, µM (titrated, usually from 38.3 µM), without a hit: at the top dose activity change, negative = inhibition, hits mostly inhibitors. HEK293 cAMP-luciferase reporter cells, luminescence, 24 h. 410,000 compounds, 0.13% hits;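 also: loss of luciferase light is scored as toxicity; % is scaled to controls: 0 for no effect and ±100 for the full control effect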
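Here, cytotoxicity is scored as loss of luminescence. The MLSMR collection was tested on cells seeded in medium containing 10% Nu serum, with a 24 hr compound exposure preceded by 12 hours of culture.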
PTHR1 agonist: activates the human parathyroid hormone receptor PTHR1; Q03431; HEK293 GP2 PTHR1 cells, GloSensor cAMP luminescence, 1 h; Potency, µM (doses to about 115 µM), for the others: at the top dose activation, usual class: activators; 410,000 compounds, 0.075% hits; also: nearly all actives have a fitted effect of over 55% in size
Target sequence (Q03431 whole entry, looked up): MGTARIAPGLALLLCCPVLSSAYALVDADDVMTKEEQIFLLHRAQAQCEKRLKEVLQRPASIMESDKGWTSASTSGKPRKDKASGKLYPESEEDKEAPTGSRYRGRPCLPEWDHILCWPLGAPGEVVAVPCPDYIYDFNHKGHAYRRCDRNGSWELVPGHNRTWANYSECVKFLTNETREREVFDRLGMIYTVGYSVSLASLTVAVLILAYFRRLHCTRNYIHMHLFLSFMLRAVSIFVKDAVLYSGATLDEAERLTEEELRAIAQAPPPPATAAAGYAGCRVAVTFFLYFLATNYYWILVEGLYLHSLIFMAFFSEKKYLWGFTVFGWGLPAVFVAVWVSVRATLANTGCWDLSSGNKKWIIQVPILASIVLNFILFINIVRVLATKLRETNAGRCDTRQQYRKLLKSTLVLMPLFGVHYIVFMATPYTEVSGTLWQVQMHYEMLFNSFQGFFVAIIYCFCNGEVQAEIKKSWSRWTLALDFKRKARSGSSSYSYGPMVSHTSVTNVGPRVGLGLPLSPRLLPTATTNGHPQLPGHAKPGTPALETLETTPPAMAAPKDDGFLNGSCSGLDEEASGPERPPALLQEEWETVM
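HEK-293-derived GP2 cells expressing PTHR1 and a GloSensor cAMP reporter, 3,000/well, plated overnight, given luciferin plus IBMX (each 0.5 mM as added) for 1 h at 37 °C, then compound for 1 h at 37 °C. Luminescence was read after 15 min at room temperature.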
RGS4 inh: blocks human RGS4-accelerated GTP hydrolysis. 390,000 compounds, 0.039% hits. Transcreener GDP fluorescence polarization, RGS4-accelerated GTP hydrolysis. Potency, µM (series often up to 114 µM), for the others: at the top dose activity change, negative = inhibition, actives largely listed as inhibitors. AID 504845; also: % is scaled to controls: 0 for no effect and ±100 for the full control effect; nearly all actives have a fitted effect of over 75% in size
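MLSMR compounds (23 nl, pin-transferred) preincubated 10 min at room temperature with a 500nM (2x) first reagent, then RGS4 at 900nM (2x) plus Transcreener GDP mix added; fluorescence polarization (620/688 nm) read before and after 90 min at 30 °C.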
The depositor's hits bear a star; [ ] = remark or other dose. Rows were chosen to be rich in hits. Some 1.7% of all compounds tested hit in one or more screens of this group. Calls follow the shape of the dose curve; as a rule, active = well fitted curve in the direction sought with a large enough effect; inconclusive = small, poorly fitted or top-dose-only effect, or another doubt; inactive = no such curve, though single readings can be large; an effect the other way counts as inactive or inconclusive. Potency is read from the fitted curve at half-maximal effect.

Screening CC1OC(CCc2cccc(Cl)c2)Cc2[nH]c(=S)[nH]c(=O)c21 (stereo not given) returned GLP-1R inv ag -11%, GLP1R ag 9%, GLP1R cytotox -3% and PTHR1 agonist -47%.
C[C@H](CO)N1C[C@H](C)[C@@H](CN(C)S(=O)(=O)c2ccc(Oc3ccccc3)cc2)OCc2cnnn2CCCC1=O was read as GLP-1R inv ag 7%, GLP1R ag 0%, GLP1R cytotox 5% and PTHR1 agonist -5%.
`Cc1cccc(N(Cc2ccccc2)C(=O)c2cccc(S(=O)(=O)N3CC(C)OC(C)C3)c2)c1` (stereo not given) gave GLP-1R inv ag inconclusive, GLP1R ag 13%, GLP1R cytotox -9%, PTHR1 agonist -11% and RGS4 inh -1%.
`CCOC(=O)C(C)N1C(=O)S/C(=C/c2cc(C)n(-c3ccccn3)c2C)C1=O` (stereo not given) gave GLP-1R inv ag 10µM*, GLP1R ag 0%, GLP1R cytotox -34%, PTHR1 agonist -54% and RGS4 inh inconclusive.
For COc1ccc(NC(=O)C2Cc3cc(S(=O)(=O)N4CCCCC4)ccc3N2C(C)=O)cc1Cl (stereo not given) the results were GLP-1R inv ag 10µM*, GLP1R ag -3%, GLP1R cytotox -5%, PTHR1 agonist -14% and RGS4 inh 23%[11.4 µM].
`CCC(=O)N1CCc2cc(Br)cc(S(=O)(=O)CCC(=O)NCc3ccc(Cl)cc3)c21` gave GLP-1R inv ag 8%, GLP1R cytotox 0%, PTHR1 agonist inactive and RGS4 inh -21%.
Screening C=CCNc1nc(NCc2ccc(NC(C)=O)cc2)c2sc(-c3ccccc3)cc2n1 returned GLP-1R inv ag inconclusive, GLP1R ag -9%, GLP1R cytotox inconclusive and PTHR1 agonist -11%.
For O=S(=O)(c1ccc(-c2csc(=Nc3ccc(OC(F)(F)Cl)cc3)n2CCCO)cc1)N1CCCC1 the results were GLP-1R inv ag 10µM*, GLP1R cytotox -27%, PTHR1 agonist -97% and RGS4 inh -30%.
`CC(C)(C)OC(=O)NCCCCCNC(=O)c1nc[nH]c1C(=O)NCC(=O)OCc1ccccc1` gave GLP-1R inv ag 11µM*, GLP1R ag -13%, GLP1R cytotox -42%, PTHR1 agonist -24% and RGS4 inh 8%.
`Cc1ccc(-c2nc(NCCCN(C)C)c3ccccc3n2)cc1` gave GLP-1R inv ag 10µM*, GLP1R ag 0%, GLP1R cytotox -16% and PTHR1 agonist inactive.
CCc1cccc(NC(=O)Cc2cn(C)c3ccccc23)c1 was read as GLP-1R inv ag inconclusive, GLP1R ag -7%, GLP1R cytotox 8%, PTHR1 agonist -1% and RGS4 inh -25%.
`CC(C)OCCCNc1nc(-c2ccccc2)nc2ccccc12` gave GLP-1R inv ag inconclusive, GLP1R ag 9%, GLP1R cytotox -26%, PTHR1 agonist -44% and RGS4 inh 25%.
For O=C1c2ccccc2C2=Nc3ccccc3SC(c3cccc(F)c3)C12 (stereo not given) the results were GLP-1R inv ag inconclusive, GLP1R ag -5%, GLP1R cytotox 7.9µM*, PTHR1 agonist -25% and RGS4 inh -30%.
For O=C(CC1Sc2ccccc2NC1=O)NNc1cccc(Cl)c1Cl (stereo not given) the results were GLP-1R inv ag 2µM*, GLP1R ag 2%, GLP1R cytotox -9%, PTHR1 agonist -30% and RGS4 inh -23%.
`CCOC(=O)N1CCN(Cc2nc(Cc3cccc(F)c3)no2)CC1` gave GLP-1R inv ag 2%, GLP1R ag 7%, GLP1R cytotox -9%, PTHR1 agonist 0% and RGS4 inh -15%.
Screening COC(=O)CNC(c1ccccc1)c1cc(Cl)ccc1NC(=O)c1cccc(Cl)c1 (stereo not given) returned GLP-1R inv ag 10µM*, GLP1R ag -18%, GLP1R cytotox -9%, PTHR1 agonist -11% and RGS4 inh -12%.
For O=C(c1ccc(-n2ccnc2)cc1)N1CCCC(CO)(Cc2cccc(Cl)c2)C1 (stereo not given) the results were GLP-1R inv ag 8%, GLP1R ag 7%, GLP1R cytotox -2%, PTHR1 agonist -34% and RGS4 inh -5%.
For CC1CN(C(=O)CCC(=O)NCc2ccccc2)c2cc(Cl)ccc2O1 (stereo not given) the results were GLP-1R inv ag 10µM*, GLP1R ag -6%, GLP1R cytotox -4%, PTHR1 agonist 0% and RGS4 inh 0%.
CCCn1cc(S(=O)(=O)c2ccccc2)c(=O)c2cc(F)c(N3CCCC(C)C3)cc21 (stereo not given) was read as GLP-1R inv ag 7%, GLP1R cytotox 12%, PTHR1 agonist inactive and RGS4 inh -3%.
CCCS(=O)(=O)N1CC(=O)N(c2ccccc2C)C(C)(C(=O)NC2CCCC2)C1 (stereo not given) was read as GLP-1R inv ag 11%, GLP1R cytotox 13%, PTHR1 agonist inactive and RGS4 inh 26%.
Screening O=C(NCCC1=CCCCC1)C1COc2ccccc2O1 (stereo not given) returned GLP-1R inv ag 8.9µM*, GLP1R ag 0%, GLP1R cytotox 13%, PTHR1 agonist -16%[57.5 µM] and RGS4 inh inconclusive.
`Cc1n[nH]c(C)c1S(=O)(=O)N(CC(=O)NCc1ccccc1Cl)c1ccc(C(C)C)cc1` gave GLP-1R inv ag 10µM*, GLP1R ag -6%, GLP1R cytotox -15%, PTHR1 agonist -58% and RGS4 inh 22%.
O=C(Nc1ccccc1)N(Cc1cccs1)c1ccc(F)cc1 was read as GLP-1R inv ag inconclusive, GLP1R cytotox -28%, PTHR1 agonist inactive and RGS4 inh 11%.
`Cc1ccc(C(=O)c2oc3ccc(Cl)cc3c2NC(=O)CN2CCN(C)CC2)cc1` gave GLP-1R inv ag inconclusive, GLP1R ag 4%, GLP1R cytotox inconclusive, PTHR1 agonist inconclusive and RGS4 inh -20%.
`Cc1ccsc1C(=O)N(c1nc2ccccc2s1)c1c(C)cccc1C` gave GLP-1R inv ag 7.9µM*, GLP1R ag -7%, GLP1R cytotox 0%, PTHR1 agonist inactive and RGS4 inh -9%.
`Clc1ccc(CCNC(c2ccc(Cl)cc2)c2nnc(-c3ccccc3)o2)cc1` (stereo not given) gave GLP-1R inv ag inconclusive, GLP1R cytotox 30%, PTHR1 agonist -65% and RGS4 inh -11%.
`CC(C)CNC(=S)N1CCC(C(=O)c2ccc(Cl)cc2)CC1` gave GLP-1R inv ag inconclusive, GLP1R ag -6%, GLP1R cytotox -6% and PTHR1 agonist -35%.
For [2H]c1c([2H])c([2H])c2c([nH]c(=S)n2C2CCN(CCCC(=O)c3ccc(F)cc3)CC2)c1[2H] the results were GLP1R ag 11%.
Cc1ccc(CNC(=O)c2c(Nc3c(C)cccc3C)sc(C(=O)c3ccccc3)c2N)cc1 was read as GLP-1R inv ag 7.1µM*, GLP1R cytotox -24%, PTHR1 agonist -22% and RGS4 inh 6%.
